# From paper PMC7862700, “An all-to-all approach to the identification of sequence-specific readers for epigenetic DNA modifications on cytosine”
# What was measured:
# Assay in all cases: DAPPL (digital affinity profiling via proximity ligation, sequencing); 10 mM Tris-HCl pH 7.5, 50 mM NaCl, 1 mM DTT, 4% glycerol, room temperature, 30 min; GST-TFs on glutathione beads, 16-mer random dsDNA library, 0.1% formaldehyde crosslink after washing; high values mean tight binding
# Details in all cases: protein: recombinant; tags: N-terminal GST; dsDNA, one strand shown
# [1] = target: SPIB (Homo sapiens, UniProt Q01892 1-262)
# How it was run: (§1)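 Human transcription factors fused to GST were expressed in yeast, captured on glutathione beads, given DNA barcodes and pooled with a GST-only negative control. Pools were incubated with 200 nmole of a 16-mer random double-stranded DNA library in Tris/NaCl/DTT/glycerol buffer at room temperature for 30 min. They were then washed, crosslinked with 0.1% formaldehyde, proximity-ligated (BsaI/T4 ligase, 1 h, 37 °C), PCR-amplified and sequenced on an Illumina NextSeq500. Binding signal is each 6-mer's read frequency for a factor divided by its frequency for the GST control.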
# [2] = target: T1, SPIC (Homo sapiens, UniProt Q8N5J4 1-248)
# T1 sequence: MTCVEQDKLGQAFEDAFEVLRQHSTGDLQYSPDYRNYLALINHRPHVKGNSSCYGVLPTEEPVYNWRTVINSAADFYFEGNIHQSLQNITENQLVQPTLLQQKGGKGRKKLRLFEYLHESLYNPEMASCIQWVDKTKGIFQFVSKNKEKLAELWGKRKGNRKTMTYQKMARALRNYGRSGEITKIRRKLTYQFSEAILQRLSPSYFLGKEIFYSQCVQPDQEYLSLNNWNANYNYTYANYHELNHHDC
# How it was run: as §1
# [3] = target: T2, ELK4 (Homo sapiens, UniProt P28324-2 1-405)
# T2 sequence: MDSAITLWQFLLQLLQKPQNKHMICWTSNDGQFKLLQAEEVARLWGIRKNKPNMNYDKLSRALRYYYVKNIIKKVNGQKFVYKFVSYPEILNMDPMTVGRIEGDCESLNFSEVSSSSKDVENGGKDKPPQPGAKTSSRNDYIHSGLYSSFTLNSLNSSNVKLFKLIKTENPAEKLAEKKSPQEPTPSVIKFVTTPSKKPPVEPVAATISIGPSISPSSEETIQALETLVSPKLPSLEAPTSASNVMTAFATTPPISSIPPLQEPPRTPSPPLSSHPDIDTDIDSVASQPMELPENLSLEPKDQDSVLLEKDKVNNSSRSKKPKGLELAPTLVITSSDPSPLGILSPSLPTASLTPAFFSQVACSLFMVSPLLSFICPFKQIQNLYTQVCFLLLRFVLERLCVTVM
# How it was run: as §1
# [4] = target: T3, ETV2 (Homo sapiens, UniProt O00321 1-342)
# T3 sequence: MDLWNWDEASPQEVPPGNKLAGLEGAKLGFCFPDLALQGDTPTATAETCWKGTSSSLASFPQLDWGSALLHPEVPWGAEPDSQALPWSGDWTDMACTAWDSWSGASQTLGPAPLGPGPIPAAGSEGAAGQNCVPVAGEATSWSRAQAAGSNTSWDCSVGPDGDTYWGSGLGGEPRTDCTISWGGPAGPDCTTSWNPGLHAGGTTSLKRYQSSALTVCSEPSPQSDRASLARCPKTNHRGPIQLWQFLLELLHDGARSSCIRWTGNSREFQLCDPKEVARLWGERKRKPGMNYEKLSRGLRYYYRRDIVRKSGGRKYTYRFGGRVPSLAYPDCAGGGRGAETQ
# How it was run: as §1
# [5] = target: CRX (Homo sapiens, UniProt O43186 1-299)
# How it was run: as §1
# [6] = target: ETV1 (Homo sapiens, UniProt P50549 1-477)
# How it was run: as §1
# [7] = target: T4, ELK1 (Homo sapiens, UniProt P19419 1-428)
# T4 sequence: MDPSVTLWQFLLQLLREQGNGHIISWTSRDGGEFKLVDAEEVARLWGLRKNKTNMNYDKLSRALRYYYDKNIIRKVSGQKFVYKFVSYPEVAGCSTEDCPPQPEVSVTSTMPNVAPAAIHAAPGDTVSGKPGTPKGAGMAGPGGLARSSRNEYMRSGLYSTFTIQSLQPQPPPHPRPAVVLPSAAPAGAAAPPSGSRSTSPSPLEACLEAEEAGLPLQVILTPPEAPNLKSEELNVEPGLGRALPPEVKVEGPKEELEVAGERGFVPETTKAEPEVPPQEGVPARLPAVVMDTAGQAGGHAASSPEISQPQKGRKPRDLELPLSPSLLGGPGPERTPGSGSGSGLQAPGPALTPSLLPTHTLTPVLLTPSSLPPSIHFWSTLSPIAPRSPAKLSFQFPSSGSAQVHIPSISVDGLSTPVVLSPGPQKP
# How it was run: as §1
# [8] = target: T5, ETV7 (Homo sapiens, UniProt Q9Y603 1-341)
# T5 sequence: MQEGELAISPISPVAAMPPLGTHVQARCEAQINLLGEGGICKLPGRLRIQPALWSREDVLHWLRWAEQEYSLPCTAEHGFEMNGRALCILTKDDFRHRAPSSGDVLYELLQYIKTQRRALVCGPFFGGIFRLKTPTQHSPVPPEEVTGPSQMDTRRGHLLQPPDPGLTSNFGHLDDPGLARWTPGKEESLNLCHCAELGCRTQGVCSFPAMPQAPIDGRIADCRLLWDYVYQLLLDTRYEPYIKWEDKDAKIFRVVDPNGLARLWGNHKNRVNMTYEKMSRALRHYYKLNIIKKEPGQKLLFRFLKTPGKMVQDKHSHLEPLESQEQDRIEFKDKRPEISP
# How it was run: as §1
# [9] = target: T6, ELF5 (Homo sapiens, UniProt Q9UKW6-2 1-255)
# T6 sequence: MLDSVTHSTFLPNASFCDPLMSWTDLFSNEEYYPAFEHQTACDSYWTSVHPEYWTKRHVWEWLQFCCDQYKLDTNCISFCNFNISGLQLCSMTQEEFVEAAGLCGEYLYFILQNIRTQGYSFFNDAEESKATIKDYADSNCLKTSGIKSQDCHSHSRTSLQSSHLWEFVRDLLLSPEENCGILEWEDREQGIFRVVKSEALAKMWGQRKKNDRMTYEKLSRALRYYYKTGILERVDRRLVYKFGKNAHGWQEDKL
# How it was run: as §1
# [10] = target: ETV6 (Homo sapiens, UniProt P41212 1-452)
# How it was run: as §1
# [11] = target: SPI1 (Homo sapiens, UniProt P17947 1-270)
# How it was run: as §1
# [12] = target: T7, ETV3L (Homo sapiens, UniProt Q6ZN32 1-361)
# T7 sequence: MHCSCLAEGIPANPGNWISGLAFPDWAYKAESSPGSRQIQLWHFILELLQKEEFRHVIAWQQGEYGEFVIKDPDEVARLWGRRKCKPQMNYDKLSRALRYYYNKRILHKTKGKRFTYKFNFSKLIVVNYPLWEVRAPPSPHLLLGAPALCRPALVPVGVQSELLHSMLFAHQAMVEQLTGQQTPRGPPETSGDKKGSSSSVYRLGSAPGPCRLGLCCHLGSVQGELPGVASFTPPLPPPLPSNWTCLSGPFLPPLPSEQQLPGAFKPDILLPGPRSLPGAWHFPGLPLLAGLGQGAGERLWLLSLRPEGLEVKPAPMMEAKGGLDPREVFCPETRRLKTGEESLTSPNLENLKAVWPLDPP
# How it was run: as §1
# [13] = target: T8, FEV (Homo sapiens, UniProt Q99581 1-238)
# T8 sequence: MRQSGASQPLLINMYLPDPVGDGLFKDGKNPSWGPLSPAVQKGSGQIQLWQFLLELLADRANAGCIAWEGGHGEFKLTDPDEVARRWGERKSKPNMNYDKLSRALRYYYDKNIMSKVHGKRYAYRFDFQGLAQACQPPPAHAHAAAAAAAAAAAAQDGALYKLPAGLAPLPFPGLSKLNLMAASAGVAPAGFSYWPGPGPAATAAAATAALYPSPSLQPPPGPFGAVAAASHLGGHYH
# How it was run: as §1
# ETV6, sequence (P41212 whole entry): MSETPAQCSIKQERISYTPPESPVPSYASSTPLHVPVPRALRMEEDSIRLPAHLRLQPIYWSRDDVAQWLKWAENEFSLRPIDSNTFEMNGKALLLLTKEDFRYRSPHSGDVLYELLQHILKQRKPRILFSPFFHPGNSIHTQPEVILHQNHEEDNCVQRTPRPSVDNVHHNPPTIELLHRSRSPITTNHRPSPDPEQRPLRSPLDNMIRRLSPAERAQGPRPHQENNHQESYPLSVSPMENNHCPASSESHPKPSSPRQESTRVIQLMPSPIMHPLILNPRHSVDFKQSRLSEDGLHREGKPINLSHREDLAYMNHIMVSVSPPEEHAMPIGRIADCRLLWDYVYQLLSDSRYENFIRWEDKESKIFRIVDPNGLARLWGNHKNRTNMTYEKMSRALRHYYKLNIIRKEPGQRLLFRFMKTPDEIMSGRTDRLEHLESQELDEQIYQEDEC
# SPIB, sequence (Q01892 whole entry, the tested form may be a part): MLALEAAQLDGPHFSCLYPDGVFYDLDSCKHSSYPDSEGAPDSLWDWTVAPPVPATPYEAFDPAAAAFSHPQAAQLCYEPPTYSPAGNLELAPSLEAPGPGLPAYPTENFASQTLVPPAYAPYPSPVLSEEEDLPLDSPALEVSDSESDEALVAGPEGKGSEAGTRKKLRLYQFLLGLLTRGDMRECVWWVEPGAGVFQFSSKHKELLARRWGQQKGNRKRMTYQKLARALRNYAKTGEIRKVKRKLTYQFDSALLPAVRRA
# ETV1, sequence (P50549 whole entry): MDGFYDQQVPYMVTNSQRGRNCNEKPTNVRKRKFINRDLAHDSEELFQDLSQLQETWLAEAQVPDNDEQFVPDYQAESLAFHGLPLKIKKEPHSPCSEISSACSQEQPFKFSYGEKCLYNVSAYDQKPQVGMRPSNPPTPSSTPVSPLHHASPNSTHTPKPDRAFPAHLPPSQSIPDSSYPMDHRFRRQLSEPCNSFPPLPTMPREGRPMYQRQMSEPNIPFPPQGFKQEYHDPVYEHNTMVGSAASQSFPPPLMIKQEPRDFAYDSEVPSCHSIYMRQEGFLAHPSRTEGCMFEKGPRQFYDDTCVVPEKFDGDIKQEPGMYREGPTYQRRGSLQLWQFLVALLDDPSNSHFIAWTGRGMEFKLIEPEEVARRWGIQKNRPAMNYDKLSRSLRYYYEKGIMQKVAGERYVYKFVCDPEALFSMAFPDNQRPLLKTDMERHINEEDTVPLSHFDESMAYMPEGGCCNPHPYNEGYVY
# CRX, sequence (O43186 whole entry): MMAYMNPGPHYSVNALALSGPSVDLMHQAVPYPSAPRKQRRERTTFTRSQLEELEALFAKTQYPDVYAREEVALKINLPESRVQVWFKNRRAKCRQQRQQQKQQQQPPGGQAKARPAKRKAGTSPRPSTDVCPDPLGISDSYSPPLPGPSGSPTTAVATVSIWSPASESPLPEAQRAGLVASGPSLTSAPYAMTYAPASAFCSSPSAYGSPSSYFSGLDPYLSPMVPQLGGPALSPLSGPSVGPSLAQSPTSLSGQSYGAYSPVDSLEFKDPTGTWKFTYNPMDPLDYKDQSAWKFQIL
sequence,measurement,setting,value
GCAGAT,binding signal,[1],"1.02 fold enrichment (6-mer frequency, TF over GST control)"
same,binding signal,[2],"1 fold enrichment (6-mer frequency, TF over GST control)"
same,binding signal,[3],"1.04 fold enrichment (6-mer frequency, TF over GST control)"
same,binding signal,[4],"1.17 fold enrichment (6-mer frequency, TF over GST control)"
same,binding signal,[5],"1.21 fold enrichment (6-mer frequency, TF over GST control)"
GTGATG,binding signal,[1],"1.04 fold enrichment (6-mer frequency, TF over GST control)"
same,binding signal,[2],"1.01 fold enrichment (6-mer frequency, TF over GST control)"
same,binding signal,[3],"1.18 fold enrichment (6-mer frequency, TF over GST control)"
same,binding signal,[6],"1.03 fold enrichment (6-mer frequency, TF over GST control)"
GACATG,binding signal,[7],"1.01 fold enrichment (6-mer frequency, TF over GST control)"
same,binding signal,[2],"1.1 fold enrichment (6-mer frequency, TF over GST control)"
same,binding signal,[8],"1.03 fold enrichment (6-mer frequency, TF over GST control)"
GATCCG,binding signal,[9],"1.02 fold enrichment (6-mer frequency, TF over GST control)"
AGGTAA,binding signal,[9],"1.01 fold enrichment (6-mer frequency, TF over GST control)"
same,binding signal,[10],"1.02 fold enrichment (6-mer frequency, TF over GST control)"
ATAACG,binding signal,[10],"1.03 fold enrichment (6-mer frequency, TF over GST control)"
AGTTTA,binding signal,[11],"1.01 fold enrichment (6-mer frequency, TF over GST control)"
same,binding signal,[12],"1.09 fold enrichment (6-mer frequency, TF over GST control)"
GTAGCC,binding signal,[11],"1.03 fold enrichment (6-mer frequency, TF over GST control)"
AGCCCA,binding signal,[13],"1.01 fold enrichment (6-mer frequency, TF over GST control)"
